TRHR enhancer = allosteric enhancers of human TRH receptor. P34981. TRHR cells, fluo-8 calcium fluorescence, EC20 TRH enhancement. enhancement, % at 2 µM. 0.66% of 360,000 active. AID 493056; in the data active means enhancement above about 30%
Target sequence (P34981 whole entry, looked up): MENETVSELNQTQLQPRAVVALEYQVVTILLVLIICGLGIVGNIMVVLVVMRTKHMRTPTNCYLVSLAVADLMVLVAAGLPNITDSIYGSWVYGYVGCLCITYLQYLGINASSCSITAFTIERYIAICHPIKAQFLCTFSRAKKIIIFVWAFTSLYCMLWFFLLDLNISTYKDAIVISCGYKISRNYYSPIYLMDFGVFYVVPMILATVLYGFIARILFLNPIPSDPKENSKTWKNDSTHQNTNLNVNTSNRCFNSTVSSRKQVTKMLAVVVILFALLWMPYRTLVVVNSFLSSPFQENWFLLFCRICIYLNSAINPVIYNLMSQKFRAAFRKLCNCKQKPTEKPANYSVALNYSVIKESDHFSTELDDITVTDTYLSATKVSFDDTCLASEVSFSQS
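TRHR-expressing cells loaded with fluo-8 calcium dye were read kinetically (ex 480/em 530) during compound addition, then stimulated with an EC20 of TRH (10 nM final). Enhancement of the Gq-mediated intracellular calcium response was scored.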
D1 ag = agonists of human D1 dopamine receptor; P21728; HEK293 T-REx D1 cells, calcium flux, agonist mode; 1% of 360,000 active; activation, % at 2 µM
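Agonism was scored from calcium flux recorded over 180 s (1 read/s) after pintool compound addition, following a 10-cycle baseline. Cells were inducible force-coupled HEK293 TREx D1, plated overnight at 30 C and loaded with no-wash calcium dye.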
D1 antag = antagonists of human D1 dopamine receptor. P21728. HEK293 TREx D1 cells, calcium flux, dopamine EC80; active compounds read low. activity change, negative = inhibition, % at 10 µM. 3.2% of 360,000 active; in the data active means activity change below about -30%
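Tetracycline-induced HEK293 Trex D1 cells, force-coupled to calcium, dye-loaded; compounds added and read 180 s, then EC80 dopamine added and calcium flux tracked kinetically another 180 s.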
D1 PAM = enhances dopamine response at the human D1 receptor | P21728 | HEK293 TREx D1 cells, calcium flux, dopamine EC20 potentiation | potentiation, % at 10 µM | 0.036% of 360,000 active | AID 504651; in the data active means potentiation above about 30%
TRHR agonist = activates the human TRH receptor; P34981; TRHR cells, calcium flux fluo-8, FDSS agonist mode; activation, % at 2 µM; 0.18% of 360,000 active; AID 493084
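Read-out: compound-evoked intracellular calcium rise in TRHR cells, fluo-8 dye, kinetic FDSS fluorescence at 1 s/cycle following a 10-cycle baseline. Cells cultured overnight before dye loading (30 min–1.5 h, RT).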
A number is an active result; 0 = inactive; - = no result given. Compounds with a hit are over-represented: about 4.6% of the library has one in this group of screens. Unless noted, no stated cut-off is given here; in the data, active means activation above about 30%; inactive means the rest.

SMILES | TRHR enhancer | D1 ag | D1 antag | D1 PAM | TRHR agonist
CCN(CC)c1ccc(C=C2C(=O)OC(c3ccccc3)OC2=O)cc1 (stereo unspecified) | 0 | 0 | 0 | 0 | 0
S=C(Nc1ccccc1Cl)NC1CC2CCCC(C1)N2C1CC1 (stereo unspecified) | 0 | 0 | -54 | 0 | 0
Cc1cccc(OCCCCNCc2ccccc2)c1 | 0 | 0 | 0 | 0 | 0
CCc1ccc(NC(=O)C(=O)NCC(c2cccnc2)N2CCN(Cc3ccccc3)CC2)cc1 (stereo unspecified) | 0 | 0 | 0 | 0 | 0
CC1CCN(C(=O)C(=O)Nc2sc3c(c2C(=O)O)CC(C)(C)OC3)CC1 | 0 | 0 | -58 | 0 | 0
CC(=O)Nc1nc2n(n1)C(c1ccc(F)cc1)C=C(c1ccccc1)N2 (stereo unspecified) | 0 | 0 | 0 | 0 | 0
O=C(c1ccc(O)cc1)c1ccc(C(=O)c2ccc(O)cc2)cc1 | 0 | 0 | -79.8 | 0 | 0
COc1ccccc1N(C)S(=O)(=O)c1ccc(C(=O)Nc2ccc3nc(C)sc3c2)cc1 | 0 | 0 | -44.4 | 0 | 0
CCOC(=O)N1CCN(c2c(N3CCN(c4ccccc4OC)CC3)c(=O)c2=O)CC1 | 0 | 0 | -33 | 0 | 0
COc1ccc(-c2[nH]ncc2C(=O)NCc2ccc(F)cc2)cc1 | 0 | 0 | 0 | 0 | 0
O=C(Nc1ccc(Cl)cc1)c1cccs1 | 0 | 0 | -39 | 0 | 0
O=C(N/N=C/c1cn(CCOc2ccccc2)c2ccccc12)c1ccncc1 | 0 | 0 | -34 | 0 | 0
CN(Cc1ccccc1)c1ccc(-c2nc(-c3ccco3)no2)cc1[N+](=O)[O-] | 0 | 0 | 0 | 0 | 0
COCCCNc1nc2c(S(=O)(=O)c3ccc(C)c(C)c3)nnn2c2ccc(Cl)cc12 | 0 | 0 | -66.0 | 0 | 0
Cc1ccc(-n2c(SCc3nc(-c4ccccc4C)no3)nnc2-c2ccncc2)cc1C | 0 | 0 | -34 | 0 | 0
COc1cc(NC(=O)c2c(-c3ccc(C)cc3)nnc3ccccc23)cc(OC)c1OC | 0 | 0 | 0 | 0 | 0
CCCNC(=S)Nc1cccc(C(F)(F)F)c1 | 0 | 0 | 0 | 0 | 0
CC(Oc1ccc(Cl)cc1)C(=O)Nc1ccc(S(=O)(=O)N2CCOCC2)cc1 (stereo unspecified) | 0 | 47 | 0 | 0 | 0
CCOc1cc(/C=C2\SC(=S)N(C(C(=O)O)c3ccccc3)C2=O)ccc1O (stereo unspecified) | 0 | 172 | 0 | 0 | 0
CC(C)(C)NC(=O)C(c1ccccn1)N(C(=O)c1ccc2c(c1)OCCO2)C1CCCC1 (stereo unspecified) | 0 | 0 | -39 | 0 | 0
COC(=O)c1ccccc1NS(=O)(=O)c1ccc(F)cc1 | 0 | 0 | -36 | 0 | 0
Cc1ccc(S(=O)(=O)c2nnn3c2nc(NC(C)C)c2cc(Cl)ccc23)cc1C | 0 | 0 | -52.0 | 0 | 0
Cc1cc(C(=O)COc2cccc3cccnc23)c(C)n1C | 0 | 0 | 0 | 0 | 0
CCN(CC)CCCNc1oc(-c2ccc(OC)cc2)nc1C#N | 0 | 0 | 0 | 0 | 0
COc1ccc(NC(=O)CC2C(=O)N(c3ccc(F)cc3)C(=O)N2CCc2sccc2C)cc1 (stereo unspecified) | 0 | 0 | 0 | 0 | 0
SMILES | TRHR enhancer | D1 ag | D1 antag | D1 PAM | TRHR agonist
O=C(NCCc1ccccc1)c1nc(-c2cccs2)no1 | 0 | 0 | -35.9 | 0 | 0
CCCCn1c(-c2csc(CCC)c2)n[nH]c1=S | 0 | 57 | 0 | 0 | 0
Cc1cccc(N2C(=O)C(CC(=O)Nc3ccc(Cl)cc3)N(Cc3ccco3)C2=O)c1 (stereo unspecified) | 0 | 0 | 0 | 0 | 0
O=[N+]([O-])c1ccc(-c2nc(-c3cccs3)c(-c3cccs3)[nH]2)cc1 | 0 | 37.8 | 0 | 0 | 0
C/C(=N\Nc1ccc([N+](=O)[O-])cc1)c1ccco1 | 0 | 33.3 | 0 | 0 | 0
CCCN(CCC)CCCNC(=O)c1cc2cc3ccc(Cl)cc3nc2o1 | 40 | 0 | 0 | 0 | 0
O=C(NCc1ccncc1)c1cccc(S(=O)(=O)Nc2ccc(F)cc2)c1 | 0 | 0 | 0 | 0 | 0
NC(=O)c1nc(-c2ccc(F)c(F)c2)nc2c1[nH]c(=O)n2-c1cccc(Cl)c1 | 0 | 0 | 0 | 0 | 0
O=C(NCc1ccccn1)c1nn(-c2ccccc2Cl)nc1CO | 0 | 0 | 0 | 0 | 0
COc1cccc(CNC(=O)c2ccc(CSc3nc4ccncc4n3Cc3cccc(C)c3)cc2)c1 | 0 | 0 | 0 | 0 | 0
COC(=O)c1cc(NC(=O)c2nn(C)c3c2CSc2ccccc2-3)cc(C(=O)OC)c1 | 0 | 0 | 0 | 0 | 0
CC1CCc2nc(NC(=O)CN3CCOCC3)sc2C1 (stereo unspecified) | 0 | 0 | -34.0 | 0 | 0
O=C(NCCc1nnc2ccc(N3CCCCCC3)nn12)c1ccccc1 | 0 | 41 | -31 | 0 | 0

Source: PubChem BioAssay (National Center for Advancing Translational Sciences (NCATS))
